Screen size: about 39,000 compounds; about 3,300 (8.5%) were called active. This is one part of a sample in which actives are shown more often than they occur.
What follows are compounds tested on HepG2 (assay: cytotoxicity call (relative viability < 0.9)). Details: 10 µM.
For `C[C@H]1CCCCO[C@@H](CN(C)Cc2ccncc2)[C@@H](C)CN([C@@H](C)CO)C(=O)c2cc(NC(=O)Nc3ccc(C(F)(F)F)cc3)ccc2O1`, the cytotoxicity call was “inactive”.
`C[C@H]1CN([C@@H](C)CO)C(=O)c2c(c3ccccc3n2C)-c2ccccc2CO[C@H]1CN(C)C(=O)Nc1cccc(C(F)(F)F)c1` was tested, and the cytotoxicity call was “inactive”.
In the case of `COc1cc2c(cc1OC)CN(C(=O)[C@@H]1[C@H]3C(=O)O[C@H](c4ccccc4)[C@H](c4ccccc4)N3[C@H](c3ccc(O)cc3)[C@@]13C(=O)Nc1ccccc13)CC2`, the cytotoxicity call is reported as “inactive”.
For `COc1ccc(NC(=O)Nc2cccc3c2O[C@H](CN(C)C(=O)Nc2ccc(C(F)(F)F)cc2)[C@@H](C)CN([C@@H](C)CO)C3=O)cc1`, the cytotoxicity call was “inactive”.
`C[C@@H]1CCCCO[C@H](CN(C)S(=O)(=O)c2ccc(F)cc2)[C@H](C)CN([C@H](C)CO)C(=O)c2cc(NC(=O)Nc3cccc4ccccc34)ccc2O1` was tested, and the cytotoxicity call was “inactive”.
For `O=C(C[C@H]1CC[C@@H]2[C@H](COC[C@H](O)CN2C(=O)c2ccc3c(c2)OCO3)O1)NCCN1CCCCC1`, the cytotoxicity call was “inactive”.
With `Cc1noc(C)c1NC(=O)N(C)C[C@H]1OCCCC[C@@H](C)Oc2ccc(NS(=O)(=O)c3ccc(F)cc3)cc2C(=O)N([C@@H](C)CO)C[C@H]1C` the cytotoxicity call was “inactive”.
`C[C@H](O)C#Cc1ccc2c(c1)O[C@H](CN(C)C(=O)CN(C)C)[C@@H](C)CN([C@H](C)CO)S2(=O)=O` was tested, and the cytotoxicity call was “inactive”.
`CC(C)NC(=O)Nc1ccc2c(c1)C(=O)N([C@@H](C)CO)C[C@@H](C)[C@@H](CN(C)C(=O)Nc1cccc3ccccc13)OCCCC[C@@H](C)O2` was tested, and the cytotoxicity call was “inactive”.
In the case of `O=C(OCC1OC(OC(=O)c2cc(O)c(O)c(OC(=O)c3cc(O)c(O)c(O)c3)c2)C(OC(=O)c2cc(O)c(O)c(OC(=O)c3cc(O)c(O)c(O)c3)c2)C(OC(=O)c2cc(O)c(O)c(OC(=O)c3cc(O)c(O)c(O)c3)c2)C1OC(=O)c1cc(O)c(O)c(OC(=O)c2cc(O)c(O)c(O)c2)c1)c1cc(O)c(O)c(OC(=O)c2cc(O)c(O)c(O)c2)c1` (centres undefined), the cytotoxicity call is reported as “active”.
For `C[C@H]1CCCCO[C@H](CN(C)S(=O)(=O)c2ccc(F)cc2)[C@@H](C)CN([C@@H](C)CO)C(=O)c2cc(NC(=O)NC3CCCCC3)ccc2O1`, the cytotoxicity call was “inactive”.
`Cc1ccc(S(=O)(=O)N[C@@H](Cc2ccccc2)C(=O)NCCn2cc(-c3ccc(C(=O)NO)s3)nn2)cc1` was tested, and the cytotoxicity call was “inactive”.
In the case of `C[C@H]1CCCCO[C@H](CN(C)S(=O)(=O)c2ccc(Cl)cc2)[C@@H](C)CN([C@@H](C)CO)C(=O)c2cc(NC(=O)C3CCCCC3)ccc2O1`, the cytotoxicity call is reported as “inactive”.
For `CCS(=O)(=O)N1CCc2ccc(N)cc2C1`, the cytotoxicity call was “inactive”.
`C[C@@H]1CCCCO[C@H](CN(C)C(=O)Nc2ccc(F)cc2)[C@H](C)CN([C@@H](C)CO)C(=O)c2cc(NC(=O)CCC(F)(F)F)ccc2O1` was tested, and the cytotoxicity call was “inactive”.
In the case of `Cc1ccc(S(=O)(=O)N(C)C[C@@H]2OCCCC[C@H](C)Oc3ccc(NC(=O)NC4CCCCC4)cc3C(=O)N([C@H](C)CO)C[C@@H]2C)cc1`, the cytotoxicity call is reported as “inactive”.
With `C[C@@H]1CCCCO[C@H](CN(C)CC2CCCCC2)[C@@H](C)CN([C@H](C)CO)C(=O)c2cc(NC(=O)CCC(F)(F)F)ccc2O1` the cytotoxicity call was “inactive”.
For `O=C(C[C@H]1CC[C@@H]2[C@H](COC[C@H](O)CN2Cc2cccc(C(F)(F)F)c2)O1)NCCc1ccncc1`, the cytotoxicity call was “inactive”.
For `COc1ccc(NC(=O)Nc2ccc3c(c2)C(=O)N([C@@H](C)CO)C[C@@H](C)[C@@H](CN(C)Cc2ccc(C(F)(F)F)cc2)OCCCC[C@H](C)O3)cc1`, the cytotoxicity call was “active”.
With `Cc1ccc(S(=O)(=O)N(C)C[C@H]2Oc3ccc(NC(=O)Nc4ccc(C(F)(F)F)cc4)cc3CC(=O)N([C@@H](C)CO)C[C@@H]2C)cc1` the cytotoxicity call was “active”.
With `C[C@@H]1CCCCO[C@H](CN(C)Cc2ccc(C(F)(F)F)cc2)[C@@H](C)CN([C@@H](C)CO)C(=O)c2cc(NC(=O)Nc3ccc4c(c3)OCO4)ccc2O1` the cytotoxicity call was “active”.
For `C[C@@H]1CCCCO[C@H](CN(C)C(=O)C2CCCCC2)[C@H](C)CN([C@H](C)CO)C(=O)c2cc(NS(=O)(=O)c3ccc(F)cc3)ccc2O1`, the cytotoxicity call was “inactive”.
For `Cc1ccc(S[C@]2(C(=O)NC3CC3)CC(=O)N(Cc3cc(C(F)(F)F)cc(C(F)(F)F)c3)[C@@H]2c2ccc(CO)cc2)cc1`, the cytotoxicity call was “inactive”.
`NC(Cc1cc(I)c(Oc2cc(I)c(O)c(I)c2)c(I)c1)C(=O)[O-].[Na+]` (centres undefined) was tested, and the cytotoxicity call was “inactive”.
In the case of `COc1ccc(NC(=O)N(C)C[C@H]2Oc3ccc(NC(=O)CCCCCC(=O)Nc4ccccc4N)cc3CC(=O)N([C@H](C)CO)C[C@H]2C)cc1`, the cytotoxicity call is reported as “inactive”.
With `C[C@@H]1CCCCO[C@@H](CN(C)S(=O)(=O)c2ccccc2)[C@H](C)CN([C@H](C)CO)C(=O)c2cc(NS(C)(=O)=O)ccc2O1` the cytotoxicity call was “inactive”.
For `COc1ccc(S(=O)(=O)N(C)C[C@H]2OCCCC[C@H](C)Oc3ccc(NC(=O)c4ccccc4)cc3C(=O)N([C@H](C)CO)C[C@H]2C)cc1`, the cytotoxicity call was “inactive”.
`C[C@H](CO)N1C[C@H](C)[C@H](CN(C)Cc2ccccc2)OCCCC[C@H](C)Oc2ccc(NC(=O)Nc3ccccc3)cc2C1=O` was tested, and the cytotoxicity call was “inactive”.
With `C[C@H]1CN([C@@H](C)CO)C(=O)Cc2cc(NC(=O)c3ccncc3)ccc2O[C@H]1CN(C)Cc1ccncc1` the cytotoxicity call was “inactive”.
With `O=C(C[C@@H]1C[C@H]2c3cc(NS(=O)(=O)c4ccc(F)cc4)ccc3O[C@H]2[C@H](CO)O1)NCc1ccccc1` the cytotoxicity call was “inactive”.
In the case of `CCc1c(C)[nH]c2ncnn2c1=O`, the cytotoxicity call is reported as “inactive”.
In the case of `CCSC(=S)N[C@H]1CCS(=O)(=O)C1`, the cytotoxicity call is reported as “inactive”.
For `C[C@H]1CN([C@@H](C)CO)C(=O)c2cc(NS(=O)(=O)c3ccccc3)ccc2O[C@@H]1CN(C)S(C)(=O)=O`, the cytotoxicity call was “active”.
`C[C@H]1CN([C@@H](C)CO)C(=O)Cc2cc(NC(=O)NC3CCCCC3)ccc2O[C@H]1CN(C)Cc1ccc(C(F)(F)F)cc1` was tested, and the cytotoxicity call was “active”.
`C[C@H](CO)N1C[C@H](C)[C@@H](CN(C)Cc2ccc(C(F)(F)F)cc2)OCCCC[C@H](C)Oc2ccc(NC(=O)NC3CCCCC3)cc2C1=O` was tested, and the cytotoxicity call was “active”.
For `C[C@@H]1CCCCO[C@@H](CN(C)Cc2ccc(Cl)c(Cl)c2)[C@@H](C)CN([C@H](C)CO)C(=O)c2cc(NS(C)(=O)=O)ccc2O1`, the cytotoxicity call was “inactive”.
With `C[C@@H]1CN([C@@H](C)CO)C(=O)c2cc(NC(=O)Nc3ccc(F)cc3)ccc2O[C@@H](C)CCCCO[C@H]1CN(C)S(=O)(=O)c1ccccc1` the cytotoxicity call was “inactive”.
For `C[C@@H]1CN([C@@H](C)CO)C(=O)Cc2cc(NC(=O)CCCCCC(=O)Nc3ccccc3N)ccc2O[C@H]1CN(C)S(C)(=O)=O`, the cytotoxicity call was “inactive”.
In the case of `CCC(CO)NCCNC(CC)CO.Cl.Cl` (centres undefined), the cytotoxicity call is reported as “inactive”.
For `C[C@@H]1CN([C@@H](C)CO)C(=O)c2cc(NC(=O)NC3CCCCC3)ccc2O[C@H]1CN(C)Cc1ccc(Oc2ccccc2)cc1`, the cytotoxicity call was “inactive”.
`Cc1noc(C)c1S(=O)(=O)Nc1cccc2c1O[C@@H](CN(C)S(C)(=O)=O)[C@@H](C)CN([C@@H](C)CO)C2=O` was tested, and the cytotoxicity call was “active”.
`Cc1noc(C)c1NC(=O)Nc1ccc2c(c1)C(=O)N([C@@H](C)CO)C[C@H](C)[C@@H](CN(C)C(=O)Nc1ccccc1)OCCCC[C@H](C)O2` was tested, and the cytotoxicity call was “inactive”.
With `C[C@H](CO)N1C[C@H](C)[C@@H](CN(C)C(=O)Nc2cccc3ccccc23)Oc2ccc(NS(=O)(=O)c3cccs3)cc2CC1=O` the cytotoxicity call was “inactive”.
With `COc1ccc([Si](C)(C)[C@@H]2[C@@H](CC(=O)N(CCO)Cc3ccccc3)O[C@]3(C(=O)N(Cc4ccc(N5C(=O)c6cccc7cccc5c67)cc4)c4ccccc43)[C@H]2C)cc1` the cytotoxicity call was “active”.
With `COc1ccc(NC(=O)Nc2ccc3c(c2)C(=O)N([C@@H](C)CO)C[C@H](C)[C@H](CN(C)S(=O)(=O)c2ccc(C)cc2)OCCCC[C@H](C)O3)cc1` the cytotoxicity call was “active”.
In the case of `CCOC(=O)c1cn[nH]c1`, the cytotoxicity call is reported as “inactive”.
For `COc1ccc(NC(=O)Nc2ccc3c(c2)C(=O)N([C@H](C)CO)C[C@H](C)[C@H](CN(C)S(=O)(=O)c2ccc(Cl)cc2)OCCCC[C@@H](C)O3)cc1`, the cytotoxicity call was “inactive”.
`c1ccc(CCNc2ccnc3cc4ccccc4cc23)cc1` was tested, and the cytotoxicity call was “active”.
`C=CCC[C@H](Cc1ccc(F)cc1)C(=O)OC[C@@H]1CCCN1C(=O)[C@H](CC=C)CC(=O)N(CCO)Cc1ccccc1` was tested, and the cytotoxicity call was “inactive”.
With `C[C@@H]1CN([C@H](C)CO)C(=O)c2cc(NC(=O)Nc3ccc4c(c3)OCO4)ccc2O[C@H]1CN(C)Cc1ccc(C(F)(F)F)cc1` the cytotoxicity call was “inactive”.
In the case of `Cc1ccc(Nc2ncc3c(n2)N(C)C(=O)N(c2cc(NC(=O)c4cccc(C(F)(F)F)c4)ccc2C)C3)cn1`, the cytotoxicity call is reported as “active”.
In the case of `C[C@H]1CCCCO[C@H](CN(C)S(=O)(=O)c2ccc(F)cc2)[C@@H](C)CN([C@@H](C)CO)C(=O)c2cc(NC(=O)Cc3ccccc3)ccc2O1`, the cytotoxicity call is reported as “inactive”.
In the case of `COc1ccc([C@H]2CC=CC[C@H](C)Oc3ccccc3C(=O)N(C)[C@H](Cc3ccccc3)C(=O)N2)c(OC)c1`, the cytotoxicity call is reported as “inactive”.
In the case of `O=c1[nH]c(=S)[nH]nc1O`, the cytotoxicity call is reported as “inactive”.
`COc1ccc(CN(C)C[C@@H]2Oc3ccc(NC(=O)Nc4ccc(C(F)(F)F)cc4)cc3CC(=O)N([C@H](C)CO)C[C@H]2C)cc1` was tested, and the cytotoxicity call was “inactive”.
In the case of `C[C@@H]1CN([C@@H](C)CO)C(=O)c2cc(NC(=O)Nc3ccc4c(c3)OCO4)ccc2O[C@H]1CN(C)C(=O)Nc1ccc(C(F)(F)F)cc1`, the cytotoxicity call is reported as “inactive”.
